# The whole screen tested about 63,000 compounds, of which about 1,100 (1.7%) were called active. The entries come from a sample that favours actives as a whole. Measured potencies and affinities stand elsewhere. Unmarked numbers belong to inactive results. Rule as the data show it: active = cytotoxicity above about 50%; inactive = the rest.
# Experiment: cytotoxicity in HPDE-C7 cells, cell-based, fluorescence, HTS (AID 430);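 also: cells exposed to compound for 48 hours before viability readout; 0% = vehicle and 100% = reference cytotoxic drug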
# Conditions: HPDE-C7 pancreatic duct cells viability, at 10 µM, hits give high values
row,SMILES,cytotoxicity
1,CCOC(=O)N1CCN(C(=O)c2cn(-c3ccc(C)c(C)c3)c(=O)c3ccccc23)CC1,-9.4%
2,Cc1cc2n(n1)C(c1ccccc1Cl)Nc1ccccc1-2 (stereo not given),9.5%
3,CCn1c2ccccc2c2cc(Nc3cc(C)nc4ncnn34)ccc21,64.5% (active)
4,COCCNC(=O)C(c1ccccc1C)N(CCOC)C(=O)Cn1nnc2ccccc21 (stereo not given),4.3%
5,CCCCCCOc1ccc(C(=O)n2cnc(N)n2)cc1,71.3% (active)
6,O=C(Nc1nc(-c2cccs2)cs1)c1ccc(S(=O)(=O)N2CCCCC2)cc1,-6.2%
7,O=C(O)c1ccccc1NS(=O)(=O)c1cccc2cccnc12,21.6%
8,COc1cc(OC)cc(-n2c3nc4ccccc4nc3c3c(=O)n(CC4CCCO4)cnc32)c1 (stereo not given),-11.1%
9,CC1=C(C(=O)N(C)C)C(c2ccc(Cl)c(Cl)c2)NC(=O)N1 (stereo not given),-1.2%
10,CCc1ccc2c(c1)C(C)=CC(C)(C)N2,3.5%
11,Nc1cc(N)cc(-c2nc3ccccc3o2)c1,18.2%
12,O=C1CC(N2CCN(c3ccc(F)cc3)CC2)C(=O)N1Cc1cccs1 (stereo not given),-1.7%
13,Cc1nn(CCCNC(=O)C2CCCO2)cc1Br (stereo not given),-8.3%
14,O=C1Nc2ccccc2C12OCC(COc1ccc(Cl)cc1)O2 (stereo not given),30.3%
15,CC(CCc1ccccc1)NC(=O)C1CCN(S(=O)(=O)N2CCCCC2)CC1 (stereo not given),-21.3%
16,Cn1nc(-c2ccc(Cl)cc2)c2cc(C(=O)N3CCN(c4ccccn4)CC3)sc21,-0.6%
17,CC(C)[C@H](NC(=O)OC(C)(C)C)c1nnc(S(=O)(=O)Cc2c(F)cccc2Cl)o1,-7.3%
18,COc1ccccc1C(=O)Nc1nc2ccc(S(C)(=O)=O)cc2s1,2.7%
19,N#Cc1nc(Cc2cccc3ccccc23)oc1NCc1ccco1,58.4% (active)
20,c1ccc(N2CCOCC2)c(Nc2nc3ccccc3n3cnnc23)c1,-9.9%
21,COc1ccc(CN2C(=O)CCC2(C)C(=O)NC2CCCCC2)c(OC)c1 (stereo not given),-3.1%
22,CC(=O)c1sc(NC(=O)c2ccc(Cn3cc(Br)cn3)o2)nc1C,3.3%
23,CCC1(CC)Nc2ccccc2C(=O)N1c1ccc(NC(C)=O)cc1,10.6%
24,Cc1ccc(Oc2ccc(NC(=O)c3ccco3)cc2)cc1,78.8% (active)
25,c1ccc(CSc2nnc(-c3c[nH]c4ccccc34)o2)cc1,-3.6%

row,SMILES,cytotoxicity
1,O=C(CSc1ncc(-c2ccc(F)cc2)n1Cc1ccco1)Nc1ccc2c(c1)OCO2,72.6% (active)
2,O=c1c2c3nc4ccccc4nc3n(-c3ccc4c(c3)OCCO4)c2ncn1CC1CCCO1 (stereo not given),0.3%
3,COc1cccc(C=Nc2cc(C)on2)c1O,-3.2%
4,CCn1c(SCc2nc3ccccc3[nH]2)nnc1-c1ccccc1OC,-14.9%
5,Cc1nc2ccc(N3C(=O)CCC3=O)cc2[nH]1,-18.8%
6,COc1cc(C2C(C#N)=C(C)NC3=C2C(=O)c2ccccc23)cc(OC)c1OC (stereo not given),76.3% (active)
7,Cc1cc(NC(=O)Cn2cc(C(F)(F)F)cc(Cl)c2=O)no1,4.3%
8,CCOC(=O)c1ccc(NC(=O)CSc2nc3c(c(=O)n2C)SC(C)C3)cc1 (stereo not given),1.1%
9,CN(C)c1ccc(C(=S)N2CCOCC2)cc1Br,-13.8%
10,N=c1c2c(-c3ccccc3)c(-c3ccccc3)oc2ncn1CCN1CCOCC1,29.3%
11,Fc1ccc2[nH]c3c(N4CCN(c5ccccc5)CC4)ncnc3c2c1,10.8%
12,CCc1ccc2c(COC(=O)c3n[nH]c4ccccc34)cc(=O)oc2c1,8%
13,O=c1[nH]c(CSc2nc3ccccc3o2)nc2c1cnn2-c1ccccc1,0.3%
14,CCOC(=O)c1c(C)oc2c1c1c(c3ccccc32)OCN(Cc2cccnc2)C1,2.1%
15,O=C(Nc1ccc(-c2noc(CCc3ccccc3)n2)cc1)c1cccnc1,58.7% (active)
16,CCCCC(c1nnnn1CS(=O)(=O)c1ccc(C)cc1)N1CCN(c2ccccc2)CC1 (stereo not given),-30%
17,O=C(c1ccc(Cn2cc(Cl)cn2)cc1)N1CCN(c2ccccc2)CC1,12.3%
18,CCOc1cccc2c1OC1(C)CC2NC(=O)N1c1cccc(F)c1 (stereo not given),-12.1%
19,Clc1ccccc1CSc1ncccn1,-5.2%
20,N#Cc1c(/N=C/N2CCCC2)oc(-c2ccccc2)c1-c1ccccc1,13.1%
21,CC(C)CCN1C(=O)CCC1(C)C(=O)NC1CCCCCC1 (stereo not given),-16.5%
22,CN1CCN(S(=O)(=O)c2ccc(NC(=O)c3cccs3)cc2)CC1,-7.7%
23,CCOC(=O)Nc1ccc2c(c1)Sc1ccccc1N2C(=O)CCN1CCOCC1,11.7%
24,O=C(COC(=O)CCOc1ccccc1)Nc1ccc(Cl)cn1,0.1%
25,CCCc1cc(=O)oc2cc(C)cc(OC(=O)c3ccco3)c12,11.7%

# Source: PubChem BioAssay AID430 (Sanford-Burnham Center for Chemical Genomics, 2006)
